This passage reports z-score and composite z-score results from PubChem BioAssay.

Experiment [1] in a line: HepG2 liver cancer cell viability effects, profiling panel, resazurin fluorescence, 24 h, PK04 Diversity Set (AID 1172). As to conditions: higher = more signal.
Experiment [2] in a line: basal S. cerevisiae growth modulation, no modifier, primary screen, OD600, strain BY4716, 24 h, basal condition (AID 1173). To be noted: OD600, 24 h, higher = more signal, called active from +8 up or from −8 down.
Experiment [3] is described as follows: MM1S myeloma cell viability, profiling panel, resazurin fluorescence, basal, 24 h, PK04 Diversity Set (AID 1174).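 Further: MM1S multiple myeloma cell line.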 As to conditions: higher = more signal, called active from +8 up or from −8 down. On the technique in general: Resazurin is reduced to fluorescent resorufin, in cell work by metabolically active cells.
Experiment [4] has as its target Dihydroorotate dehydrogenase (quinone), mitochondrial (Plasmodium falciparum (isolate 3D7)) (UniProt Q08210). Briefly: PfDHODH enzyme inhibitors, primary screen, biochemical, C-terminal His tag, absorbance 600 nm (AID 1175).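 Further: recombinant parasite enzyme with a five histidine tag at its C terminus.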 To be noted: DCIP absorbance 600 nm, higher = more signal, called active from +8 up or from −8 down.
Experiment [5] in a line: P. aeruginosa biofilm formation inhibitors, primary screen, strain PAO1, LB-PBS medium, absorbance 600 nm (AID 1176). To be noted: P. aeruginosa PAO1 growth/biofilm, A600, 12 h; higher = more signal.
Experiment [6] can be described thus: S. cerevisiae RM11-1a growth modifiers, primary screen, strain RM11-1a, OD600, basal, 24 h (AID 1177).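 Further: cultures grown under basal conditions with no added stressor.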 As to conditions: OD600, 24 h, higher = more signal, called active from +8 up or from −8 down.
The nature of experiment [7]: E. coli acrAB mutant growth effects, primary screen, E. coli filamentation inducers, strain DRC39, OD650, 24 h (AID 1178).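 Further: growth measured as culture turbidity by optical density at 650 nm.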 To be noted: higher = more signal, called active from +8 up or from −8 down.
Experiment [8] in a line: E. coli acrAB mutant growth effects, primary screen, E. coli filamentation inducers, strain DRC39, OD650, 48 h (AID 1179).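 Further: screen aims at cell division blockers that make cells filament.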 As to conditions: E. coli DRC39 delta-acrAB growth, higher = more signal, called active from +8 up or from −8 down.
Experiment [9] is described as follows: RPMI8226 myeloma cell viability, profiling panel, resazurin fluorescence, basal, 24 h, PK04 Diversity Set (AID 1180).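 Further: RPMI8826 multiple myeloma cell line at 5000 cells per well.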 To be noted: higher = more signal.
Experiment [10] addresses E3 ubiquitin-protein ligase XIAP (Homo sapiens) (UniProt P98170). As to the kind of experiment: XIAP binders, primary screen, biophysical, small-molecule microarray, fluorescence 635 nm (AID 1181).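 Further: score merges 667 nm emission and signal to noise over triplicate slides.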 As to conditions: small-molecule microarray binding, higher = more signal.
For experiment [11], the system named is XIP peptide (Xip251-270) binding. As to the kind of experiment: small-molecule binders of XIP peptide, primary screen, biochemical, small-molecule microarray, fluorescence 635/667 nm, 0.1 µg/mL protein (AID 1182). As to conditions: fluorescent protein binding, 635 nm, higher = more signal, called active from +8 up or from −8 down.
The test system of the next experiment is XIP peptide (Xip251-270). As to the kind of experiment: small-molecule binders of XIP peptide, primary screen, biochemical, small-molecule microarray, fluorescence 635/667 nm, 0.5 µg/mL protein (AID 1183). To be noted: small-molecule microarray binding, fluorescence 635 nm; higher = more signal.
Experiment [12] in a line: Plasmodium falciparum growth inhibition, primary screen, strain 3D7, DAPI fluorescence, 100 nL (AID 1184).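 Further: parasites grown inside human red blood cells in medium with human serum.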 To be noted: P. falciparum 3D7 growth, 3 d, higher = more signal.
Experiment [13] deals with Homeobox protein Hox-A13 (Mus musculus) (UniProt Q62424). As to the kind of experiment: inhibitors of HoxA13-DNA binding, primary screen, biochemical, fluorescence polarization, labeled oligonucleotide (AID 1185). To be noted: 15 min, higher = more signal, called active from +8 up or from −8 down. Background: Polarisation of emitted light reports the rotation of a fluorescent probe.
Chain of Homeobox protein Hox-A13 (Mus musculus) (Q62424 whole entry, looked up): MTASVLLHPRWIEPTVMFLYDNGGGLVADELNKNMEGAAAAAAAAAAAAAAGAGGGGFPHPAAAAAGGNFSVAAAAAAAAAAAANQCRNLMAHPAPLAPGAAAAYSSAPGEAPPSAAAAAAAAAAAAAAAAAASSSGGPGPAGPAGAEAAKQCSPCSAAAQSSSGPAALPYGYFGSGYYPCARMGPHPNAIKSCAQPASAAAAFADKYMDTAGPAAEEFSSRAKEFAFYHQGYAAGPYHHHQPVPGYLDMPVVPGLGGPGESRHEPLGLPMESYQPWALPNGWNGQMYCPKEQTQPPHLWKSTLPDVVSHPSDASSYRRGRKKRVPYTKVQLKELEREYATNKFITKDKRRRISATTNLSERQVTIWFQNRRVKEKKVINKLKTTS

Experiment [14] is described as follows: inhibitors of hydroxyurea-induced Chk1 phosphorylation, primary screen, imaging, HeLa, phospho-Chk1 antibody, percent positive cells (AID 1186). As to conditions: hydroxyurea-induced phospho-Chk1 immunofluorescence imaging, higher = more signal.
The nature of experiment [15]: inhibitors of hydroxyurea-induced Chk1 phosphorylation, primary screen, imaging, HeLa, phospho-Chk1 nuclear intensity (AID 1187). As to conditions: hydroxyurea-induced phospho-Chk1 immunofluorescence imaging, higher = more signal.

Active and inactive are the calls of the source. Unless noted, how the calls were made is not given here.

Chain of Dihydroorotate dehydrogenase (quinone), mitochondrial (Plasmodium falciparum (isolate 3D7)) (Q08210 whole entry, looked up): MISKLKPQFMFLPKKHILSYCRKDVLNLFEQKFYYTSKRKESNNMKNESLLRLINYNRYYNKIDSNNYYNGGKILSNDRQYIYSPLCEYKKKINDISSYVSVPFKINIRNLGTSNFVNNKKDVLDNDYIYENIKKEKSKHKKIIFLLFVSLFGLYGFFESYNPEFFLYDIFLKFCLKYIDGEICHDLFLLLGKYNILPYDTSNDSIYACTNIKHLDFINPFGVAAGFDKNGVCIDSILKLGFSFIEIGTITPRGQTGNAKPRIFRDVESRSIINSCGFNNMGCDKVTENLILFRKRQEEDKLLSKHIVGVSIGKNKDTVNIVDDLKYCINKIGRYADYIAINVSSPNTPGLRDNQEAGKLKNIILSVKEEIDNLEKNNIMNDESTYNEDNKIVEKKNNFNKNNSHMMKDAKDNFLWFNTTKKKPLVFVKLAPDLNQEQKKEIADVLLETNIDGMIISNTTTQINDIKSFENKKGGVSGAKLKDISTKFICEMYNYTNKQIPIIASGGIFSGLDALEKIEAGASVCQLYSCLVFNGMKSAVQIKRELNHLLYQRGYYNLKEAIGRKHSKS
Chain of E3 ubiquitin-protein ligase XIAP (Homo sapiens) (P98170 whole entry, looked up): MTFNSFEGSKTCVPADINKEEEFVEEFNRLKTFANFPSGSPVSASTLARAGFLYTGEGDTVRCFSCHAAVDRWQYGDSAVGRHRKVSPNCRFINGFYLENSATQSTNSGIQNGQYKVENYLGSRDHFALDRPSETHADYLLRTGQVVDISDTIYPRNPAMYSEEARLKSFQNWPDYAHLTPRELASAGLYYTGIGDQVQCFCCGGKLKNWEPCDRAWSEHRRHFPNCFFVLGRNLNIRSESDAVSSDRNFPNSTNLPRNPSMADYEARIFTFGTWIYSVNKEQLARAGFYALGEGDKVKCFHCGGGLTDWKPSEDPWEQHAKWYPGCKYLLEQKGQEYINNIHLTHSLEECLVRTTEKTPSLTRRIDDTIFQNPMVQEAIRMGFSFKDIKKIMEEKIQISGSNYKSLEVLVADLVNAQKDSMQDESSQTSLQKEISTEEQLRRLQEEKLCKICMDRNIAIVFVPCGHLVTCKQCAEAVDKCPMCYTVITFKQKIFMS

With `C=C(COC)C(=O)CC[C@@H](OC(=O)c1cccnc1)c1cccc(OCCO)c1`, the z-score in experiment [1] is 0.312; in experiment [2], 0.798 (inactive); in [3], -0.857 (inactive); in experiment [5] it was 0.543 (inactive); in experiment [6], 0.544 (inactive); in experiment [7] it was 1.16 (inactive). Further, the z-score in experiment [8] was 0.927 (inactive); in experiment [9] it was -2.55; in experiment [12], -2.53; in [13] it was -4.51 (inactive); in [14] it was -0.494 (inactive); in [15] it was 2.22 (inactive). Further, the composite z-score in experiment [4] is -0.289 (inactive); in experiment [10], -0.162; in experiment [11], -0.209 (inactive); with XIP peptide (Xip251-270) it was 0.617.

On to `N[C@@H](Cc1ccccc1)Cn1cc(C2(O)CCCCC2)nn1`, for which the z-score was -0.384 in experiment [1]; -0.125 (inactive) in experiment [2]; -0.156 (inactive) in experiment [3]; 0.0672 (inactive) in experiment [5]; -0.507 (inactive) in [6]; -0.0019 (inactive) in experiment [7]. The z-score was -0.607 (inactive) in experiment [8]; -0.785 in experiment [9]; 0.493 in experiment [12]; -3.59 (inactive) in experiment [13]; 0.43 (inactive) in experiment [14]; 0.426 (inactive) in experiment [15]. Further, the composite z-score in experiment [4] is -0.0324 (inactive); in [10], -0.0767; in [11], -0.0563 (inactive); with XIP peptide (Xip251-270), 0.0069.

With `CC#CCO[Si](C#CCCCCCC)(C(C)C)C(C)C`, the z-score in [1] was 0.296; in experiment [2] it was -9.54 (active); in experiment [3], 0.486 (inactive); in [5], 0.501 (inactive); in experiment [6] it was 0.0606 (inactive); in experiment [7], -0.0081 (inactive). Further, the z-score in [8] is 0.448 (inactive); in [9], 0.166; in [12] it was -1.23; in [13] it was -2 (inactive); in experiment [14] it was -0.156 (inactive); in experiment [15] it was 0.0743 (inactive). The composite z-score in experiment [4] is -0.487 (inactive); in experiment [10] it was -0.22; in experiment [11] it was -0.0884 (inactive); with XIP peptide (Xip251-270) it was 0.938.

On to `COCCOC(=O)N1C(=O)[C@@]2(c3cc(C#CCC(C(=O)OC)C(=O)OC)ccc31)[C@H](c1ccc(OCCO)cc1)N1[C@H](c3ccccc3)[C@H](c3ccccc3)OC(=O)[C@H]1[C@@H]2C(=O)N1CCCCCCC1`, for which the z-score was -0.0464 in experiment [1]; 1.45 (inactive) in [2]; 0.13 (inactive) in experiment [3]; 0.83 (inactive) in experiment [5]; 2.72 (inactive) in experiment [6]; -0.599 (inactive) in [7]. In addition, the z-score was 0.0786 (inactive) in experiment [8]; 0.174 in [9]; -2.09 in experiment [12]; -15.5 (active) in experiment [13]; -0.181 (inactive) in experiment [14]; 0.106 (inactive) in experiment [15]. Further, the composite z-score in [4] was 0.551 (inactive); in [10], 0.519; in experiment [11] it was 0.836 (inactive); with XIP peptide (Xip251-270), 0.523.

For the compound `COCCCNC(=O)[C@@H]1c2ccccc2C(=O)N(Cc2cc(C(F)(F)F)cc(C(F)(F)F)c2)[C@H]1c1ccc(CO)cc1`, the z-score in experiment [1] is -0.249; in experiment [2], -0.65 (inactive); in experiment [3] it was -0.0193 (inactive); in [5], 0.196 (inactive); in experiment [6] it was -0.432 (inactive); in [7], 0.153 (inactive). The z-score in [8] is 0.304 (inactive); in [9] it was 0.431; in [12] it was -1.14; in experiment [13], -3.22 (inactive); in [14], -0.334 (inactive); in experiment [15], -0.768 (inactive). Further, the composite z-score in [4] is 0.721 (inactive); in [10], 0.0871; in experiment [11], -0.313 (inactive); with XIP peptide (Xip251-270), -0.903.

In the case of `COC(=O)[C@@]1(Cc2ccc(OC)cc2)[C@H]2c3cc(C(=O)N4CCCC4)n(CCc4ccc(OC)c(Br)c4)c3C[C@H]2CN1C(=O)c1ccccc1`, the z-score in [1] was -0.142; in experiment [2], 0.775 (inactive); in [3] it was -0.354 (inactive); in [5], 0.0539 (inactive); in experiment [6], -0.101 (inactive); in experiment [7], -0.236 (inactive). Moreover, the z-score is -0.351 (inactive) in [8]; 0.282 in experiment [9]; -1.17 in [12]; -4.39 (inactive) in [13]; -0.299 (inactive) in [14]; -0.0792 (inactive) in experiment [15]. For the same compound, the composite z-score in experiment [4] is -0.844 (inactive); in experiment [10], 0.312; in [11], -0.0245 (inactive); with XIP peptide (Xip251-270) it was -0.879.

As for `CCC[C@@H]1C=C(C(=O)OCC)[C@H](c2ccccc2)N1S(=O)(=O)c1ccc(C)cc1`, the z-score in experiment [1] was -0.197; in experiment [2], 1.53 (inactive); in [3], -0.37 (inactive); in experiment [5], 0.0362 (inactive); in experiment [6], 1.84 (inactive); in experiment [7] it was -0.213 (inactive). In addition, the z-score in experiment [8] is 0.0062 (inactive); in [9] it was -1.89; in experiment [12] it was -2.11; in [13] it was -0.624 (inactive); in experiment [14] it was 0.144 (inactive); in [15], 0.0243 (inactive). The composite z-score in experiment [4] was -0.0973 (inactive); in experiment [10] it was -0.0696; in [11], 0.406 (inactive); in the experiment with XIP peptide (Xip251-270) it was 0.681.

Turning to `C=CCC(OC(C)=O)[C@@H]1[C@@H](N(Cc2ccc(-c3cccc(C(F)(F)F)c3)o2)C(=O)c2cccc3ccccc23)c2cc(OCCCO)ccc2N1C(=O)c1ccc2ccccc2c1` (stereo partly drawn), the z-score in experiment [1] was -0.0598; in [2], -0.988 (inactive); in experiment [3] it was -0.416 (inactive); in experiment [5] it was -0.464 (inactive); in [6], 0.204 (inactive); in experiment [7] it was 0.807 (inactive). Also, the z-score in experiment [8] was 0.489 (inactive); in [9] it was -0.311; in experiment [12], -2.73; in [13], -2.32 (inactive); in experiment [14] it was -0.675 (inactive); in experiment [15], -0.36 (inactive). The composite z-score is -0.0361 (inactive) in experiment [4], -0.04 in experiment [10], 0.184 (inactive) in experiment [11] and -0.563 in the experiment with XIP peptide (Xip251-270).
